Laboratory results taken from PubChem BioAssay (Tox21).
Records with an inconclusive call do not appear. Active and inactive are the calls of the source. Unless noted, calls come from the whole dose curve.

Assays:
[1] = qHTS assay to identify small molecule agonists of the vitamin D receptor (VDR) signaling pathway - cell viability counter screen (AID 743224; active = well fitted curve in the direction sought with a large enough effect in the repeat runs; an effect the other way counts as inactive or inconclusive; note: series mostly up to about 63 µM; % is set by controls: 0 for no effect and ±100 for the full control effect; nearly all actives have a fitted effect of over 50% in size)
Outline: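 In parallel with the bla FRET readout, cytotoxicity toward VDR-bla cells after 16 h compound exposure was assessed by CellTiter-Glo, with luminescence recorded after a 30 min room-temperature incubation.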

[2] = qHTS assay to identify small molecule antagonists of the vitamin D receptor (VDR) signaling pathway - cell viability counter screen (AID 743225; active = well fitted curve in the direction sought with a large enough effect in the repeat runs; an effect the other way counts as inactive or inconclusive; note: % is set by controls: 0 for no effect and ±100 for the full control effect; nearly all actives have a fitted effect of over 50% in size)
Outline: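 Luminescent cell viability (CellTiter-Glo) in VDR-bla HEK 293T cells after 16 h compound exposure at 37C in the presence of 3 nM final 1-alpha,25-dihydroxy vitamin D3.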

[3] = qHTS assay to identify small molecule agonists of the NFkB signaling pathway (AID 1159509; active = well fitted curve in the direction sought with a large enough effect in the signal ratio in the repeat runs, not every such curve was filed as active; the % refers to the signal ratio; note: series mostly up to about 61 µM; % is set by controls: 0 for no effect and ±100 for the full control effect)
Outline: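 Pathway activation was measured in ME-180 cells stably expressing beta-lactamase under NF-kB response element control. Substrate cleavage was read as the 460/530 nm emission shift after 5 hr compound incubation.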

[4] = qHTS assay to identify small molecule agonists of the NFkB signaling pathway - cell viability counter screen (AID 1159515); note: series mostly up to about 61 µM; % is set by controls: 0 for no effect and ±100 for the full control effect; nearly all actives have a fitted effect of over 55% in size
Outline: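 Plate 2,000 NFkB-bla ME-180 cells/well; incubate overnight. Add compounds, 5 hr at 37 C. Add FRET substrate, 1.5 hr RT. Add CellTiter-Glo, 30 min RT; read luminescence.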

[5] = qHTS assay to identify small molecule agonists of the endoplasmic reticulum stress response signaling pathway (AID 1159516; active = well fitted activation curve with a large enough effect in the signal ratio in the repeat runs, not every such curve was filed as active; the % refers to the signal ratio; note: % is set by controls: 0 for no effect and ±100 for the full control effect)
Outline: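 Beta-lactamase expression from the ER stress response element in HeLa reporter cells is quantified with the LiveBLAzer B/G FRET substrate, read at 405 nm excitation after 2 hr at room temperature, following 5 hr compound treatment at 37 C.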

[6] = qHTS assay to identify small molecule agonists of the endoplasmic reticulum stress response signaling pathway - cell viability counter screen (AID 1159517); note: series mostly up to about 61 µM; % is set by controls: 0 for no effect and ±100 for the full control effect; nearly all actives have a fitted effect of over 50% in size
Outline: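 In parallel with the ESRE reporter read, cytotoxicity was scored by CellTiter-Glo luminescence (30 min, room temperature) on HeLa ESRE-bla cells dosed for 5 hr.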

[7] = qHTS assay to identify small molecule antagonists of the retinoid-related orphan receptor gamma (ROR-gamma) signaling pathway - cell viability counter screen (AID 1159520; active = well fitted curve in the direction sought with a large enough effect in the repeat runs; an effect the other way counts as inactive or inconclusive; note: % is set by controls: 0 for no effect and ±100 for the full control effect; nearly all actives have a fitted effect of over 50% in size)
Outline: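 Tet-on ROR gamma CHO cells were given compounds for 2 hr, then doxycycline hyclate at 1 uM final, and incubated 16 hr at 37 C. Viability was measured as ATP content by CellTiter-Glo luminescence.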

[8] = target: Nuclear receptor ROR-gamma (Homo sapiens) (UniProt P51449); assay: qHTS assay to identify small molecule antagonists of the retinoid-related orphan receptor gamma (ROR-gamma) signaling pathway (AID 1159521; active = well fitted curve in the direction sought with a large enough effect in the repeat runs; an effect the other way counts as inactive or inconclusive)
Outline: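 CHO cells expressing RORγ under a TET-on promoter, luciferase under RORE control. Dox 1 uM final, 16 h; compounds added 2 h prior. Luminescence decrease measured.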

[9] = qHTS assay to identify small molecule agonists of the AP-1 signaling pathway - cell viability counter screen (AID 1159525); note: nearly all actives have a fitted effect of over 55% in size
Outline: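 Same-well cytotoxicity counter screen of the Tox21 10K library in ME-180 cells. The readout is ATP-dependent luminescence after 5 h compound treatment. Data are normalised to DMSO and tetra n-octyl ammonium bromide controls.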

[10] = qHTS assay to identify small molecule agonists of the AP-1 signaling pathway (AID 1159526); note: % is set by controls: 0 for no effect and ±100 for the full control effect

CCC=O
inactive: Potency [1] | Potency [2] | outcome [3] | outcome [4] | outcome [5] | outcome [6] | outcome [7] | Potency [8] | Potency [9] | outcome [10]

CCCCCCCCCCCCCC=O
inactive: activity change, negative = cytotoxicity [1] -0.0946% [at 5.95 µM] | viability change, negative = cytotoxic [2] 5.28% [at 6.95 µM] | activation [3] -1.29% [at 6.95 µM] | activity, negative = cytotoxic [4] 2.89% [at 6.95 µM] | activation [5] -3.51% [at 6.95 µM] | activity change, negative = cytotoxicity [6] 0.611% [at 6.95 µM] | activity, negative = cytotoxicity [7] 2.5% [at 8.39 µM] | activity change, negative = inhibition [8] 5.08% [at 8.39 µM] | viability change, negative = cytotoxic [9] -4.58% [at 6.97 µM] | activation [10] -1.06% [at 6.97 µM]

CCOC(=O)CCC(C)=O
inactive: Potency [1] | Potency [2] | outcome [3] | outcome [4] | outcome [5] | outcome [6] | outcome [7] | Potency [8] | Potency [9] | outcome [10]

Nc1c2c(nc3ccccc13)CCCC2O (stereo not given)
inactive: Potency [1] | Potency [2] | outcome [3] | outcome [4] | outcome [5] | outcome [6] | outcome [7] | Potency [8] | Potency [9] | outcome [10]

CC(C)(C)NCCNC(C)(C)C
inactive: Potency [1] | Potency [2] | outcome [3] | outcome [4] | outcome [5] | outcome [6] | outcome [7] | Potency [8] | Potency [9] | outcome [10]

CC1(C)CO[C@@H](CC(=O)O)CN1
inactive: Potency [1] | Potency [2] | outcome [3] | outcome [4] | outcome [5] | outcome [6] | outcome [7] | Potency [8] | Potency [9] | outcome [10]

COc1ccc(CCN(C)CCCC(C#N)(c2cc(OC)c(OC)c(OC)c2)C(C)C)cc1OC (stereo not given)
inactive: Potency [1] | Potency [2] | outcome [3] | outcome [4] | outcome [5] | outcome [6] | outcome [7] | Potency [8] | Potency [9] | outcome [10]

CCCN1CCCC[C@H]1C(=O)Nc1c(C)cccc1C
inactive: Potency [1] | Potency [2] | outcome [3] | outcome [4] | outcome [5] | outcome [6] | outcome [7] | Potency [8] | Potency [9] | outcome [10]

CCOC(=O)c1c(C)n(C)c2ccc(O)cc12
inactive: Potency [1] | Potency [2] | outcome [3] | outcome [4] | outcome [5] | outcome [6] | outcome [7] | Potency [8] | Potency [9] | outcome [10]

NC(=O)Nc1ccccc1
inactive: Potency [1] | Potency [2] | outcome [3] | outcome [4] | outcome [5] | outcome [6] | outcome [7] | Potency [8] | Potency [9] | outcome [10]

COC(=O)CC(C)=O
inactive: Potency [1] | Potency [2] | outcome [3] | outcome [4] | outcome [5] | outcome [6] | outcome [7] | Potency [8] | Potency [9] | outcome [10]

O=C1NC(=O)[C@@]2(CCOc3ccc(F)cc32)N1
inactive: Potency [1] | Potency [2] | outcome [3] | outcome [4] | outcome [5] | outcome [6] | outcome [7] | Potency [8] | Potency [9] | outcome [10]

Nc1c[n+](N2CCOCC2)no1
inactive: Potency [1] | Potency [2] | outcome [3] | outcome [4] | outcome [5] | outcome [6] | outcome [7] | Potency [8] | Potency [9] | outcome [10]

Nc1nc2c(ncn2COC(CO)CO)c(=O)[nH]1
inactive: Potency [1] | Potency [2] | outcome [3] | outcome [4] | outcome [5] | outcome [6] | outcome [7] | Potency [8] | Potency [9] | outcome [10]

Cc1c(O)cccc1O
inactive: Potency [1] | Potency [2] | outcome [3] | outcome [4] | outcome [5] | outcome [6] | outcome [7] | Potency [8] | Potency [9] | outcome [10]

CCCCC/C=C\CCC=O
inactive: Potency [1] | Potency [2] | outcome [3] | outcome [4] | outcome [5] | outcome [6] | outcome [7] | Potency [8] | Potency [9] | outcome [10]

NS(=O)(=O)c1cc2c(cc1Cl)NC(C1CC3C=CC1C3)NS2(=O)=O (stereo not given)
inactive: Potency [1] | Potency [2] | outcome [3] | outcome [4] | outcome [5] | outcome [6] | outcome [7] | Potency [8] | Potency [9] | outcome [10]

C=C[Si](OC(=C)C)(OC(=C)C)OC(=C)C
inactive: Potency [1] | Potency [2] | outcome [3] | outcome [4] | outcome [5] | outcome [6] | outcome [7] | Potency [8] | Potency [9] | outcome [10]

O=C(CCCN1CCN(c2ccccn2)CC1)c1ccc(F)cc1
inactive: Potency [1] | Potency [2] | outcome [3] | outcome [4] | outcome [5] | outcome [6] | outcome [7] | Potency [8] | Potency [9] | outcome [10]

CC(=O)OCC(CCn1cnc2cnc(N)nc21)COC(C)=O
inactive: Potency [1] | Potency [2] | outcome [3] | outcome [4] | outcome [5] | outcome [6] | outcome [7] | Potency [8] | Potency [9] | outcome [10]

C[N+](C)(C)CC(O)CC(=O)[O-] (stereo not given)
inactive: Potency [1] | Potency [2] | outcome [3] | outcome [4] | outcome [5] | outcome [6] | outcome [7] | Potency [8] | Potency [9] | outcome [10]

CC(C[N+](C)(C)C)OC(N)=O (stereo not given)
inactive: Potency [1] | Potency [2] | outcome [3] | outcome [4] | outcome [5] | outcome [6] | outcome [7] | Potency [8] | Potency [9] | outcome [10]

O=[N+]([O-])c1ccc(F)cc1F
inactive: Potency [1] | Potency [2] | outcome [3] | outcome [4] | outcome [5] | outcome [6] | outcome [7] | Potency [8] | Potency [9] | outcome [10]

C=C(C)C(=O)OCCCCCCCC(C)C
inactive: Potency [1] | Potency [2] | outcome [3] | outcome [4] | outcome [5] | outcome [6] | outcome [7] | Potency [8] | Potency [9] | outcome [10]

CCCCOCCOCCOCCCC
inactive: Potency [1] | Potency [2] | outcome [3] | outcome [4] | outcome [5] | outcome [6] | outcome [7] | Potency [8] | Potency [9] | outcome [10]
